# Reference: PMC7862700, “An all-to-all approach to the identification of sequence-specific readers for epigenetic DNA modifications on cytosine”
# What was measured:
# Assay in all cases: DAPPL (digital affinity profiling via proximity ligation, sequencing); 10 mM Tris-HCl pH 7.5, 50 mM NaCl, 1 mM DTT, 4% glycerol, room temperature, 30 min; GST-TFs on glutathione beads, 16-mer random dsDNA library, 0.1% formaldehyde crosslink after washing; high values mean tight binding
# Details in all cases: protein: recombinant; tags: N-terminal GST; dsDNA, one strand shown
# ERG = target: T1, ERG (Homo sapiens, UniProt P11308 1-479)
# T1 sequence: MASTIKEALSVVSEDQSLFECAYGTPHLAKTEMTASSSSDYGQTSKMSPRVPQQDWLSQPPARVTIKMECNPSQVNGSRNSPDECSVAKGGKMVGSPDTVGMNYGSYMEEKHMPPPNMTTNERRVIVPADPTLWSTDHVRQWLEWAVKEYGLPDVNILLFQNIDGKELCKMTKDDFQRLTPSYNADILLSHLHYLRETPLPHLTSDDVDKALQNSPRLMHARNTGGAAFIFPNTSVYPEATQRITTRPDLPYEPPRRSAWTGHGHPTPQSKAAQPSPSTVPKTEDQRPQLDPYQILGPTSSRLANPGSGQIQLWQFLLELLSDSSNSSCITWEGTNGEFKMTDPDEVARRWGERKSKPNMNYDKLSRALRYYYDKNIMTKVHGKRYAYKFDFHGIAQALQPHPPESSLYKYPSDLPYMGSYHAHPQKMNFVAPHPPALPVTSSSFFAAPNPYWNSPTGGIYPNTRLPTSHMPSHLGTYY
# Procedure, shortened: (§1)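 A tag-only sample was pooled with DNA-barcoded human transcription factors that had been expressed in yeast as GST fusions and captured on glutathione beads. The pools were incubated for 30 min at room temperature with 200 nmole of a random double-stranded 16-mer DNA library in Tris/NaCl/DTT/glycerol buffer, then washed, crosslinked with 0.1% formaldehyde, proximity-ligated (BsaI/T4 ligase, 1 h, 37 °C), PCR-amplified and sequenced on an Illumina NextSeq500. Binding signal is each hexamer's read frequency for a factor divided by its frequency for the tag-only sample.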
# SPIB = SPIB (Homo sapiens, UniProt Q01892 1-262)
# Procedure, shortened: as §1
# ELK4 = target: T2, ELK4 (Homo sapiens, UniProt P28324-2 1-405)
# T2 sequence: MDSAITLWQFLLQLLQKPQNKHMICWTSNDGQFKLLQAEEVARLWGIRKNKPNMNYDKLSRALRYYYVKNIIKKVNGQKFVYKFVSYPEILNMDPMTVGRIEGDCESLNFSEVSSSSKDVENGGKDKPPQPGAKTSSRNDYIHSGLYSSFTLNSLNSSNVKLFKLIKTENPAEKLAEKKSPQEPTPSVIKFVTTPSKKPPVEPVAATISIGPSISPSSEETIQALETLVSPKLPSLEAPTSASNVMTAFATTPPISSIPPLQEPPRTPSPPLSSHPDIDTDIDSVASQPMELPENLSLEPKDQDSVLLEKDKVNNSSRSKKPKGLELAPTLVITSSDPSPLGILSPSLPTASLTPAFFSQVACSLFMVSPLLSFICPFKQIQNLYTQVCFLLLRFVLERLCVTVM
# Procedure, shortened: as §1
# ETV3L = target: T3, ETV3L (Homo sapiens, UniProt Q6ZN32 1-361)
# T3 sequence: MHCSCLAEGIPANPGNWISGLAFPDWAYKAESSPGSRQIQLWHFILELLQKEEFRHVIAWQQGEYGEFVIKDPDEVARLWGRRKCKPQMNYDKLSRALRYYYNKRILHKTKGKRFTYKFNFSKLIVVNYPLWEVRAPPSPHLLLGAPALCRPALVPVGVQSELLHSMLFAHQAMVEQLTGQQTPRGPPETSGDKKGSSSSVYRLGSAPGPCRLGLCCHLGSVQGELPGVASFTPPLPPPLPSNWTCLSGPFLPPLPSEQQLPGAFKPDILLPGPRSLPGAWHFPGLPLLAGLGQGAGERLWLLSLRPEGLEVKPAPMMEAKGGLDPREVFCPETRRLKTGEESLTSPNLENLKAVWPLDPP
# Procedure, shortened: as §1
# ETS2 = target: T4, ETS2 (Homo sapiens, UniProt P15036 1-469)
# T4 sequence: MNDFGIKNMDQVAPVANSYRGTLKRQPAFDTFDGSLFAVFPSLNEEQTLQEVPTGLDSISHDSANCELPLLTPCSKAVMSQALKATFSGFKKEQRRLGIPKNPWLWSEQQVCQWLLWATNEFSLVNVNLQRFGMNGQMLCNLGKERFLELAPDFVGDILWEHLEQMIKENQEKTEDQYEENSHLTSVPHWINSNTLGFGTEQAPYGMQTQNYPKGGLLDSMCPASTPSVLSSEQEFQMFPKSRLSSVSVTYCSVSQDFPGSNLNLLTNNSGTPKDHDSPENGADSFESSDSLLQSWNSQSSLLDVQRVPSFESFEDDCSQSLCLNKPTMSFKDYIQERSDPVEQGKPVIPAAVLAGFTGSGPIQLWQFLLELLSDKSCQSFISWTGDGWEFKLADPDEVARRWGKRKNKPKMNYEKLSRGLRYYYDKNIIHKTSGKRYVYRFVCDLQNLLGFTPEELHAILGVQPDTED
# Procedure, shortened: as §1
# ELF1 = ELF1 (Homo sapiens, UniProt P32519 1-619)
# Procedure, shortened: as §1
# ERF = target: T5, ERF (Homo sapiens, UniProt P50548 1-548)
# T5 sequence: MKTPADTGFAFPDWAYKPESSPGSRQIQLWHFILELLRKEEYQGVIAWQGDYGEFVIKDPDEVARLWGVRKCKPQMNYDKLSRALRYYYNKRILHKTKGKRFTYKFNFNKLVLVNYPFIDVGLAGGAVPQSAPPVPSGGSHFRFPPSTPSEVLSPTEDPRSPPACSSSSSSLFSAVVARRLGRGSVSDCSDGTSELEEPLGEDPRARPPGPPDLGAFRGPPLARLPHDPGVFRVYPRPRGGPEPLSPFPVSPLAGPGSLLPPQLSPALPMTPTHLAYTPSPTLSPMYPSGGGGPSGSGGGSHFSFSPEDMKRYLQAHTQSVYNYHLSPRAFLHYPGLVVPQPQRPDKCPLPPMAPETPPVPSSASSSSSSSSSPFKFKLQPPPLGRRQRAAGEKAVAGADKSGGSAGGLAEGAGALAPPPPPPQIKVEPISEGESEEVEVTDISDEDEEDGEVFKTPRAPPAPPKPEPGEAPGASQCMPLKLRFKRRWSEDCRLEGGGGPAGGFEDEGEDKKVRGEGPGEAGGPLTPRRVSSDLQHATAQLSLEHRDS
# Procedure, shortened: as §1
# ETV7 = target: T6, ETV7 (Homo sapiens, UniProt Q9Y603 1-341)
# T6 sequence: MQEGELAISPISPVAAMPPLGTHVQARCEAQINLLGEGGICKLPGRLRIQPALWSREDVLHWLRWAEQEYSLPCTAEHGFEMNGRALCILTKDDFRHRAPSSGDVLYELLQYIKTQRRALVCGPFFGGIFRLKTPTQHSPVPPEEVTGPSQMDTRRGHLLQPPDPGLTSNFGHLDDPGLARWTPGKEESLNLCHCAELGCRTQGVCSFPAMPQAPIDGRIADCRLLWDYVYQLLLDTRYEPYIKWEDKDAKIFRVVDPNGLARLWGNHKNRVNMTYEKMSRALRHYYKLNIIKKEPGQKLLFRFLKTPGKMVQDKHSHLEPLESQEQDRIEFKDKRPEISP
# Procedure, shortened: as §1
# ELK1 = target: T7, ELK1 (Homo sapiens, UniProt P19419 1-428)
# T7 sequence: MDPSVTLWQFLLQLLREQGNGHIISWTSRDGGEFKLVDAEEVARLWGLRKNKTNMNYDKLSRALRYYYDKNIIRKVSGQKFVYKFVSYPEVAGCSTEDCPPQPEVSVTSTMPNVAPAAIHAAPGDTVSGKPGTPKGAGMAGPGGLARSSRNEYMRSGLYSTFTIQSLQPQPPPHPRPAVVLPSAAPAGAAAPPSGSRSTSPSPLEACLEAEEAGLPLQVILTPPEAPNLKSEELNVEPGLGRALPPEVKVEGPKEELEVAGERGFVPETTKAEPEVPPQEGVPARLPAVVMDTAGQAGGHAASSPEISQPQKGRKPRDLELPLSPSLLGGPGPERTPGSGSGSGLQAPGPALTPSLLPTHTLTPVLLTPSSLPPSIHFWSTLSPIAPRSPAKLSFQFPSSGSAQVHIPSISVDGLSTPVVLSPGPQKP
# Procedure, shortened: as §1
# GABPA = target: T8, GABPA (Homo sapiens, UniProt Q06546 1-454)
# T8 sequence: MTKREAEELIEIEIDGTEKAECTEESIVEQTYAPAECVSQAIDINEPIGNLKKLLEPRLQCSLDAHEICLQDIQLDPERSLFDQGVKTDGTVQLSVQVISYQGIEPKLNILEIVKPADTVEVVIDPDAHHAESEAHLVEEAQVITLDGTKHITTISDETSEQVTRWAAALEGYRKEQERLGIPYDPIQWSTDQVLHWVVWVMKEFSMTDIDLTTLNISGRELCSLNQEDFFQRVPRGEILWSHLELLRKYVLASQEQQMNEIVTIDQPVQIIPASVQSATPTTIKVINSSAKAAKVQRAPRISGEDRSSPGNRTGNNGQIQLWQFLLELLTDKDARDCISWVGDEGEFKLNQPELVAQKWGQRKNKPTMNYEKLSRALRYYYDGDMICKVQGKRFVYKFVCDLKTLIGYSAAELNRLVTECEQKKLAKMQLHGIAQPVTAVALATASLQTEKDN
# Procedure, shortened: as §1
# SPI1 = SPI1 (Homo sapiens, UniProt P17947 1-270)
# Procedure, shortened: as §1
# CRX = CRX (Homo sapiens, UniProt O43186 1-299)
# Procedure, shortened: as §1
# ETV3 = target: T9, ETV3 (Homo sapiens, UniProt P41162-2 1-143)
# T9 sequence: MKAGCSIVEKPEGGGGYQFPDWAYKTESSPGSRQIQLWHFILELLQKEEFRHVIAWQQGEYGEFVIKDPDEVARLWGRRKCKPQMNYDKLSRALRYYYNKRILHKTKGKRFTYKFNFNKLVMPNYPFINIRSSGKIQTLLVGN
# Procedure, shortened: as §1
# ETV6 = ETV6 (Homo sapiens, UniProt P41212 1-452)
# Procedure, shortened: as §1
# ELK3 = target: T10, ELK3 (Homo sapiens, UniProt P41970 1-407)
# T10 sequence: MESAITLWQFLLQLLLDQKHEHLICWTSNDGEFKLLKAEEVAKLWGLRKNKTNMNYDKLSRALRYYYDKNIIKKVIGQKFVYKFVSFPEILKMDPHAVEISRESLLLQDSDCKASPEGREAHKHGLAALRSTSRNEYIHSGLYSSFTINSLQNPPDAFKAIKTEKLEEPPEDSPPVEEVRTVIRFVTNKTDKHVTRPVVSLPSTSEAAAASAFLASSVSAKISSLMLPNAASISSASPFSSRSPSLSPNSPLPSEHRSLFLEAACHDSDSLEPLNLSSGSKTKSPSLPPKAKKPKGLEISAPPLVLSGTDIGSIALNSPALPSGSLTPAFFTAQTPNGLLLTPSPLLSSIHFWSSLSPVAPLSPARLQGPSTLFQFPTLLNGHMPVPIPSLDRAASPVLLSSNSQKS
# Procedure, shortened: as §1
# SPIB, sequence (Q01892 whole entry): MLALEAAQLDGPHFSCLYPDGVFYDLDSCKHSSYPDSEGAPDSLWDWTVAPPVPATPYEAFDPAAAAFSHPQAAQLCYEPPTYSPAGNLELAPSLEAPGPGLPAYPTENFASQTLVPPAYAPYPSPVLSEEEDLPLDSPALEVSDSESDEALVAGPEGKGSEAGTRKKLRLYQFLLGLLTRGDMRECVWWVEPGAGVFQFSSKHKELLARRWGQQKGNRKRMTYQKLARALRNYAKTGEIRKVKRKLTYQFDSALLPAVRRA
# CRX, sequence (O43186 whole entry): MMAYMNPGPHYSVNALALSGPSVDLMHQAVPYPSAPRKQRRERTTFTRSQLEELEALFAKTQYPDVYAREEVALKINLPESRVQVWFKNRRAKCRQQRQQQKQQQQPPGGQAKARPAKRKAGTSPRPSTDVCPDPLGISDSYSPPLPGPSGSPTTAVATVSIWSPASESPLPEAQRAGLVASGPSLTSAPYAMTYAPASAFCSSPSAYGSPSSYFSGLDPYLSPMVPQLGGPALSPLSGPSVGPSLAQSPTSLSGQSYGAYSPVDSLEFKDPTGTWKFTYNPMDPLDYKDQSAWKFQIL
# ELF1, sequence (P32519 whole entry): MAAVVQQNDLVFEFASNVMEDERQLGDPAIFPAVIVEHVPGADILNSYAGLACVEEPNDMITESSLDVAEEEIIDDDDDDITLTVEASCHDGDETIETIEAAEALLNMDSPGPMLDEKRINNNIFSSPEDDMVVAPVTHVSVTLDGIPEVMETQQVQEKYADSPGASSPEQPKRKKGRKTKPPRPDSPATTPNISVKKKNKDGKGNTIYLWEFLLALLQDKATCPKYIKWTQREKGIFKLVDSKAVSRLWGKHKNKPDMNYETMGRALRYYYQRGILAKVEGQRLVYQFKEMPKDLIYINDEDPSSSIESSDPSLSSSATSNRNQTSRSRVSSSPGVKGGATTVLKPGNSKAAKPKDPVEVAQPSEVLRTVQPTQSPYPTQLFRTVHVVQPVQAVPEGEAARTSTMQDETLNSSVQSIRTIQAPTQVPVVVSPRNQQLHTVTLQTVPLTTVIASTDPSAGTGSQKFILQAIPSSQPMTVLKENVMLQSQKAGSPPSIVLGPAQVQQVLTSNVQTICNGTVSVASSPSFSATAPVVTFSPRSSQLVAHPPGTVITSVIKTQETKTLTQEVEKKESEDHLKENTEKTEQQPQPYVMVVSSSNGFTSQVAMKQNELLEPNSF
# ETV6, sequence (P41212 whole entry): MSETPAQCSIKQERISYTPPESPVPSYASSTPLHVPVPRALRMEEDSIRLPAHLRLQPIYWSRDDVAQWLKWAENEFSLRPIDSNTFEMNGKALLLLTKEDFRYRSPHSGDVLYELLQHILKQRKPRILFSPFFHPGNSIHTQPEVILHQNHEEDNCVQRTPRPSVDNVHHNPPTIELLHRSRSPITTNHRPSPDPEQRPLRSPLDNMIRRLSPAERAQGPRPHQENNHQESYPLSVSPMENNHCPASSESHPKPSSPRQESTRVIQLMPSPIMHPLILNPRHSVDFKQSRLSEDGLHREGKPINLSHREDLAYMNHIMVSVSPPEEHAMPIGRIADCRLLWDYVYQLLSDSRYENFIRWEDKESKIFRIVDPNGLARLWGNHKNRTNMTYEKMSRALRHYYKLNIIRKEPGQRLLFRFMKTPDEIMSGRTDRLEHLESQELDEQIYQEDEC
sequence,measurement,setting,value
ACGCGT,binding signal,ERG,"1 fold enrichment (6-mer frequency, TF over GST control)"
same,binding signal,SPIB,"1.04 fold enrichment (6-mer frequency, TF over GST control)"
same,binding signal,ELK4,"1.1 fold enrichment (6-mer frequency, TF over GST control)"
same,binding signal,ETV3L,"1.02 fold enrichment (6-mer frequency, TF over GST control)"
same,binding signal,ETS2,"1.01 fold enrichment (6-mer frequency, TF over GST control)"
ACACAG,binding signal,ELF1,"1.05 fold enrichment (6-mer frequency, TF over GST control)"
same,binding signal,ELK4,"1.12 fold enrichment (6-mer frequency, TF over GST control)"
same,binding signal,ERF,"1.04 fold enrichment (6-mer frequency, TF over GST control)"
same,binding signal,ETV3L,"1.05 fold enrichment (6-mer frequency, TF over GST control)"
same,binding signal,ETV7,"1.13 fold enrichment (6-mer frequency, TF over GST control)"
GTTGTG,binding signal,ELK4,"1.07 fold enrichment (6-mer frequency, TF over GST control)"
same,binding signal,ETV3L,"1.02 fold enrichment (6-mer frequency, TF over GST control)"
ATAACG,binding signal,ELK1,"1.04 fold enrichment (6-mer frequency, TF over GST control)"
same,binding signal,GABPA,"1 fold enrichment (6-mer frequency, TF over GST control)"
same,binding signal,SPI1,"1.01 fold enrichment (6-mer frequency, TF over GST control)"
same,binding signal,SPIB,"1.01 fold enrichment (6-mer frequency, TF over GST control)"
same,binding signal,CRX,"1 fold enrichment (6-mer frequency, TF over GST control)"
same,binding signal,ETS2,"1.05 fold enrichment (6-mer frequency, TF over GST control)"
same,binding signal,ETV3,"1.05 fold enrichment (6-mer frequency, TF over GST control)"
same,binding signal,ETV6,"1.03 fold enrichment (6-mer frequency, TF over GST control)"
GCGTTA,binding signal,ELK3,"1.09 fold enrichment (6-mer frequency, TF over GST control)"
same,binding signal,ELK4,"1.02 fold enrichment (6-mer frequency, TF over GST control)"
same,binding signal,CRX,"1.06 fold enrichment (6-mer frequency, TF over GST control)"
same,binding signal,ETV3L,"1.04 fold enrichment (6-mer frequency, TF over GST control)"
